The text below walks through data of PubChem BioAssay (NCI).

The panel holds about 83,000 compounds, 20% with a hit somewhere; the sample as a whole holds those more often.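 Plates (96-well) were seeded with cells, treated with compound at one concentration, and incubated for 48 hours before percent growth was determined.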 Unmarked numbers belong to inactive results. Calls of active or inactive are those of the source. Rule for the calls: active = growth percent below 10; inactive = the rest.

Holding throughout (experiment): NCI-60 one-dose screen, 48 h (100 = growth as untreated, 0 = no growth, -100 = all killed)
One test has as its system DU-145 prostate. The settings on record: 10 µM unless noted.
For the next test, the system named is K-562 leukemia. The settings on record: 10 µM unless noted.
For the next test, the system named is MALME-3M melanoma. The settings on record: 10 µM unless noted.
Another test deals with MDA-MB-231 breast. The following applies: 10 µM unless noted.
In another test the test system is RXF 393 renal. The settings on record: 10 µM unless noted.
Another test has as its system SF-268 CNS. The following applies: 10 µM unless noted.
A further test has as its system SF-295 CNS. The settings on record: 10 µM unless noted.
For another test, the system named is SF-539 CNS. The settings on record: 10 µM unless noted.
The next test has as its system UACC-257 melanoma. The following applies: 10 µM.
The next test relates to M14 melanoma. The following applies: 10 µM unless noted.

Regarding `COc1ccc(-c2nn(-c3ccccc3)cc2/C=C/C(=O)c2ccc(NC(=O)CCCCCCC(=O)NO)cc2)cc1`, the growth was 97.6% in the test on DU-145 prostate; 84.6% in the test on K-562 leukemia; 137% in the test with MALME-3M melanoma; 99% in the test with MDA-MB-231 breast; 63.8% in the test with RXF 393 renal; 108% in the test with SF-268 CNS. Further, the growth was 119% in the test with SF-295 CNS, 105% in the test on SF-539 CNS and 114% in the test with UACC-257 melanoma.
As to `COCCC[C@H]1O[C@@](O)([C@H](C)[C@@H]2CC(OC)C(O)/C=C(C)/C=C(C)/C=C(\C)C(OC3O[C@@H](C)[C@H](O)C(O)[C@@H]3O)C(C)/C=C(C)/C=C(OC)/C=C(\C)C(=O)O2)C(OC)C(O)[C@]1(C)O[C@H]1C[C@@H](O)[C@H](O[C@H]2C[C@](C)(O)[C@H](O)C(C)O2)C(C)O1` (some centres undefined), the growth in the test on DU-145 prostate was 48.5%; in the test with K-562 leukemia it was 21.2%; in the test with MALME-3M melanoma, 51.1%; in the test with MDA-MB-231 breast, 84.1%; with RXF 393 renal it was 47.6%; with SF-268 CNS it was 73%. Besides, the growth in the test on SF-295 CNS was 24.8%; with SF-539 CNS, 79.2%; in the test on UACC-257 melanoma it was 3.39% (active).
Take `Cc1ccc(-n2cc(/C=C/C(=O)c3ccc(S(C)(=O)=O)cc3)c(-c3ccc(S(C)(=O)=O)cc3)n2)cc1`: the growth was 104% with DU-145 prostate; 27% in the test with K-562 leukemia; 50.3% with MALME-3M melanoma; 86.5% in the test on MDA-MB-231 breast; 97.9% in the test with RXF 393 renal; 104% with SF-268 CNS. The figures for the growth in the test with SF-295 CNS, in the test with SF-539 CNS and with UACC-257 melanoma were 97.2%, 88.8% and 100%, respectively.
On to `O=C(NCCCNc1cc(-c2cn(-c3ccccc3)nc2-c2cccc(O)c2)ccn1)Nc1cc(C(F)(F)F)cc(C(F)(F)F)c1`, for which the growth in the test on DU-145 prostate is 95.8%; with K-562 leukemia, 50.7%; in the test with MALME-3M melanoma, 67%; in the test on MDA-MB-231 breast, 66.8%; with RXF 393 renal it was 8.69% (active); with SF-268 CNS, 60.6%. Besides, the growth in the test on SF-295 CNS is 45.3%; in the test on SF-539 CNS it was 74.9%; in the test with UACC-257 melanoma it was 82.3%.
For `C#CCOc1ccccc1C(Nc1ccccc1)c1nnnn1C1CCCCC1` (centres undefined), the growth in the test with DU-145 prostate was 105%; in the test on K-562 leukemia, 77.5%; in the test on MALME-3M melanoma, 100%; in the test on MDA-MB-231 breast, 96.1%; in the test on RXF 393 renal, 113%; with SF-268 CNS, 93.7%. In addition, the growth in the test on SF-295 CNS is 88.5%; in the test on SF-539 CNS, 101%; in the test with UACC-257 melanoma it was 101%.
Regarding `O=C(c1cccc(F)c1)n1ccc2cc(NC(=S)Nc3cccnc3)ccc21`, the growth with DU-145 prostate was 102%; in the test on K-562 leukemia, 96%; in the test with MALME-3M melanoma it was 92.7%; in the test on MDA-MB-231 breast, 106%; with RXF 393 renal, 108%; in the test with SF-268 CNS it was 95.7%. In addition, the growth with SF-295 CNS is 97.3%; with SF-539 CNS, 99.8%; with UACC-257 melanoma, 97.4%.
Regarding `CN1C(=O)N(C)C2C1NN=c1s/c(=C\c3ccccn3)c(=O)n12` (centres undefined), the growth in the test with DU-145 prostate was 108%; in the test on K-562 leukemia, 93.9%; with MALME-3M melanoma, 92.7%; in the test on MDA-MB-231 breast it was 98%; in the test on RXF 393 renal, 102%; in the test with SF-268 CNS, 99.9%. The results for the growth with SF-295 CNS, in the test with SF-539 CNS and in the test on UACC-257 melanoma were 99.8%, 96.3% and 96.4%, respectively.
Consider `Cc1ccc(NC(=O)c2cccc(CN3CCN(C)CC3)c2)cc1Oc1ccc(-c2[nH]nc3ncnc(N)c23)cc1`, for which the growth with DU-145 prostate is 81.9%; in the test with K-562 leukemia it was 10.6%; in the test on MALME-3M melanoma, 49.2%; in the test with MDA-MB-231 breast, 60.7%; in the test with RXF 393 renal it was 23.3%; with SF-268 CNS it was 73.8%. Moreover, the results for the growth in the test with SF-295 CNS, in the test on SF-539 CNS and in the test on UACC-257 melanoma were 78%, 62% and 75.4%, respectively.
Take `O=C(NCCCNc1cc(-c2cn(-c3ccccc3)nc2-c2cccc(O)c2)ccn1)Nc1ccc(F)cc1`: the growth with DU-145 prostate was 31.4%; in the test with K-562 leukemia, 5.52% (active); in the test with MALME-3M melanoma, -27.3% (active); with MDA-MB-231 breast, 0.136% (active); in the test on RXF 393 renal it was -34.9% (active); in the test on SF-268 CNS, 18%. The growth in the test with SF-295 CNS was -44.3% (active); with SF-539 CNS, 6.41% (active); in the test with UACC-257 melanoma, -51.9% (active).
Regarding `Cc1cc2nc(C(Cl)Cl)nc(-c3ccco3)n2n1`, the growth in the test on DU-145 prostate is -12.5% (active); in the test on K-562 leukemia it was 89.7%; in the test on MALME-3M melanoma, 108%; with MDA-MB-231 breast it was 64.2%; in the test with RXF 393 renal, 12.5%; with SF-268 CNS it was 81.2%. Moreover, the growth with SF-295 CNS was 20.3%; in the test with SF-539 CNS, 66.1%; in the test on UACC-257 melanoma, 92.9%.
For `CC(C)c1nn(-c2ccccc2)c(N2CCCCC2)c1/C=N/NC(N)=S`, the growth in the test on DU-145 prostate was 95.3%; in the test with K-562 leukemia, 82.9%; in the test on MALME-3M melanoma, 104%; in the test with MDA-MB-231 breast, 107%; in the test on RXF 393 renal, 75.5%; with SF-268 CNS, 88%. In addition, the growth with SF-295 CNS was 77.6%; in the test on SF-539 CNS, 88.7%; in the test with UACC-257 melanoma it was 106%; in the test on M14 melanoma, 113%.
Consider `NS(=O)(=O)c1ccc(-n2cc(CC=O)nn2)cc1`, for which the growth was 107% in the test with DU-145 prostate; 93.6% with K-562 leukemia; 108% in the test on MALME-3M melanoma; 103% with MDA-MB-231 breast; 99.5% in the test on RXF 393 renal; 102% in the test with SF-268 CNS. Moreover, the values for the growth with SF-295 CNS, with SF-539 CNS and in the test on UACC-257 melanoma were 98.6%, 99% and 102%, respectively.
Regarding `COc1ccc(-c2nc3cc(Cl)c(Cl)cc3n2CC(=O)N=Nc2c(O)[nH]c3ccc(Cl)cc23)cc1`, the growth is -10.9% (active) in the test on DU-145 prostate; 32.1% in the test on K-562 leukemia; -10.1% (active) with MALME-3M melanoma; 29.8% with MDA-MB-231 breast; -48.2% (active) in the test with RXF 393 renal; 51.8% with SF-268 CNS. Besides, the growth was 4.56% (active) in the test with SF-295 CNS, 36% in the test with SF-539 CNS, 71.9% in the test on UACC-257 melanoma and 11.9% with M14 melanoma.
